# High-throughput results from PubChem.
# aSyn UTR inh = 5' untranslated region of α-synuclein, MLPCN primary screen; alpha-synuclein 5'UTR reporter, inhibitor activity; inhibition, % (tested at 7.5 µM); actives 0.82% (n = 300,000); AID 1813; in the data active = inhibition above about 60%; inconclusive = no clear call, values can overlap the other calls;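 also: H4 neuroglioblastoma cells stably carrying SNCA 5'UTR luciferase fusion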
# BaF3 parental = counter-screen for JAK2V617F inhibitors: parental Ba/F3 viability inhibitors | CellTiter-Glo ATP luminescence | AID 1486 | actives 1.1% (n = 220,000) | inhibition, % at 5.6 µM;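 active = inhibition above a per-campaign cutoff, the mean inhibition of all tested compounds plus 3 SD, cut at about 27% in these data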
# IEC-6 tox = kills IEC-6 intestinal cells in KLF5 counter-screen; IEC-6 cytotoxicity, luminescence viability; inhibition, % at 5 µM; actives 0.78% (n = 290,000)
# APP transl inh = APP translation inhibition. SH-SY5Y APP 5'UTR-luciferase reporter, luminescence. inhibition, % at 2 µM. actives 0.82% (n = 190,000). AID 1285;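 active = inhibition above a set limit, derived from the sample mean plus 3 SD, cut at about 45% in these data; inconclusive = one replicate passes the limit while the other fails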
# Ba/F3 V617F tox = reduce viability of Ba/F3 cells dependent on JAK2V617F; Ba/F3 EpoR-JAK2V617F viability, ATP luminescence; AID 1446; actives 1.1% (n = 220,000); inhibition, % at 5.6 µM;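 active = inhibition above the campaign mean plus 3 SD over all tested compounds, cut at about 24% in these data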;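 also: cytokine-independent growth of Ba/F3 cells driven by EpoR plus mutant JAK2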
# KLF5 inhibitor = suppresses KLF5 promoter-driven expression. inhibition, % at 5 µM. DLD-1 KLF5 promoter-luciferase reporter, luminescence. actives 0.23% (n = 290,000). AID 1700;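 active = inhibition above a per-plate limit of that plate's mean compound inhibition plus 3 SD, cut at about 60% in these data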;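 also: higher means less KLF5 promoter-driven luciferase light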
# IEC-6 tox confirm = IEC-6 cytotoxicity, confirmation assay; shares compounds with IEC-6 tox; IEC-6 rat intestinal epithelial viability, luminescence; inhibition, % at 5 µM; actives 63% (n = 1,900); AID 1907
# Numbers stand for hits; – = inactive; ? = inconclusive; · = no result given. A selection: hits, their analogues and other compounds. The true share with any hit is near 2.1%. Rule as the data show it, unless noted: active = inhibition above about 22%; inactive = the rest.
SMILES,aSyn UTR inh,BaF3 parental,IEC-6 tox,APP transl inh,Ba/F3 V617F tox,KLF5 inhibitor,IEC-6 tox confirm
COc1ccc(OC)c(Nc2c3ccccc3nc3ccccc23)c1,–,·,45.6,·,·,–,–
CC(C)Cn1c2c(c(O)c(C(=O)Nc3nc4ccccc4s3)c1=O)CCCC2,–,–,–,·,–,–,·
COC(=O)C1=C(C)NC(C)=C(C(=O)OC)C1c1ccc2ccccc2n1,–,–,–,·,–,–,·
Cc1ccccc1OCCn1c(=S)[nH]c2c(N)ncnc21,–,·,–,·,·,–,·
Cn1c(=NC(=O)c2ccccc2[N+](=O)[O-])sc2cccc(F)c21,–,–,–,·,–,–,·
O=C1C(Cl)=C(NCCN2CCOCC2)C(=O)c2ccccc21,–,·,33,·,·,–,–
NC(=O)CSc1nc2ccccc2c(=O)n1CCc1ccccc1,–,·,–,·,·,–,·
CN(C)CCCN(C(=O)c1ccco1)c1nc2cc3c(cc2s1)OCO3,–,·,45,·,·,–,–
COc1ccc(N(CC(=O)NCCc2ccc(Cl)cc2)S(=O)(=O)c2c(C)[nH]c(=O)[nH]c2=O)cc1,–,–,–,–,–,–,·
O=C1NC2(CCCCC2)C(=O)N1Cc1cccc(C(F)(F)F)c1,–,–,–,–,–,–,·
O=C(O)Cc1csc(-c2cccc(F)c2)n1,–,–,–,–,–,–,·
CN(C)c1cccc(/C=C(\C#N)c2ccccc2)c1,–,76,77,·,81,–,56
CCCn1c(CN2CCN(C(=O)OCC)CC2)nc2cc(NC(=O)CC)ccc21,–,·,53,·,·,–,24
COc1ccc(S(=O)(=O)N2CCCc3ccccc32)cc1OC,–,–,–,·,–,–,·
CCCCN=C(Nc1ccc(Cl)cc1)c1cccnc1,–,–,–,–,–,–,·
COc1cc(C(=S)N2CCN(c3cccc(Cl)c3)CC2)ccc1O,–,–,28,–,–,–,–
COc1ccc(CC(=O)NCc2ccccc2)cc1,–,·,50,·,·,–,37
Cc1ccc(C(=O)Cn2c(C(=O)OCCO)cc3ccccc32)cc1,–,·,26,·,·,–,–
CCCSc1nnc(Sc2nnnn2-c2ccccc2)s1,–,94.8,42.4,94.5,82.0,–,26.2
COc1ccc(Nc2nc(N)c(C(=O)c3ccc(OC)cc3)s2)cc1,–,·,66,·,·,–,50
O=C1CCCc2cc3c(cc21)CC1(C3)Cc2cc3c(cc2C1)C(=O)CCC3,–,–,31.7,·,–,–,35.3
CCCC[C@H](CN[C@@H](CNC)[C@H](C)CC)NCCC12CCC(CC1)C2,–,·,39,·,·,–,102
O=C(NCc1ccc(F)cc1)C(c1ccccc1)c1ccccc1,–,·,–,·,·,–,·
Cc1cc(=O)[nH]c(N/N=C/c2ccccc2C(F)(F)F)n1,–,–,–,–,–,–,·
CC(=O)Nc1ccccc1OCC(=O)c1cc(C)n(Cc2cccs2)c1C,–,82,26,–,62,–,–
SMILES,aSyn UTR inh,BaF3 parental,IEC-6 tox,APP transl inh,Ba/F3 V617F tox,KLF5 inhibitor,IEC-6 tox confirm
C/C(=N/NC(=O)c1ccccn1)c1ccc(O)cc1,–,–,–,·,–,–,·
CCOC(=O)c1c(C)[nH]c(C(=O)N/N=C/c2ccc(OC)c(OC)c2)c1C,–,·,61.8,·,·,–,48.9
Cc1cccc(Nc2ccncc2S(N)(=O)=O)c1,–,·,·,·,·,·,·
COc1ccc(OC)c(-c2nn(-c3ccccc3)cc2C(=O)NCC(c2cccs2)N2CCOCC2)c1 (stereo unspecified),–,·,·,·,·,·,·
Clc1ccc(Cn2ncc3c(NCc4ccccc4)ncnc32)cc1,–,–,28.2,–,–,–,27.2
Cc1ccc(NC(=O)C2CCN(S(=O)(=O)c3ccc4c(c3)NC(=O)C(C)S4)CC2)cc1Cl (stereo unspecified),–,·,22,·,·,–,–
COc1ccc(-c2c[n+]3c(n2-c2c(C)n(C)n(-c4ccccc4)c2=O)CCCCC3)cc1,–,–,–,–,–,–,·
COC(=O)c1cccc(Nc2c3c(nc4ccccc24)CCC3)c1,–,·,28,·,·,–,–
c1ccc(-c2cccc(-c3ccccn3)n2)nc1,77,85,81,86,94,–,83
